Data reported in the supplement of paper PMC10849652.
Targets with a hit are over-represented here; the source holds about 7,900 in all. About 0.6% of all pairs of compound and target were hits.

The targets below were run with CCN(CC)Cc1ccc2cc(COC(=O)Nc3ccc(C(=O)NO)cc3)ccc2c1 [givinostat] (assay: log2 fold change, soluble protein after heating vs DMSO (PISA); higher = thermal stabilisation; K562 cells, 10 uM, 30 min; active = over 0.2 and 3.5 SD of the protein, either way, in both replicates (recomputed)).
Summary of the method: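 Thermal stability values are relative to control samples and come from duplicates. They are expressed as log2 fold changes. For measurement, K562 cells (2×10^6 cells/mL) received 10 μM compound for 30 min, and aliquots were heated for 3 min over 48°C-58°C, pooled, and extracted at 4°C in PBS with 0.5% NP-40. Soluble protein, the supernatant after 21,000xg for 90 min, was quantified by TMTpro 16plex LC-MS/MS with equalised channel sums.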

UniProt Q8NBF2, sequence (Q8NBF2 whole entry, looked up): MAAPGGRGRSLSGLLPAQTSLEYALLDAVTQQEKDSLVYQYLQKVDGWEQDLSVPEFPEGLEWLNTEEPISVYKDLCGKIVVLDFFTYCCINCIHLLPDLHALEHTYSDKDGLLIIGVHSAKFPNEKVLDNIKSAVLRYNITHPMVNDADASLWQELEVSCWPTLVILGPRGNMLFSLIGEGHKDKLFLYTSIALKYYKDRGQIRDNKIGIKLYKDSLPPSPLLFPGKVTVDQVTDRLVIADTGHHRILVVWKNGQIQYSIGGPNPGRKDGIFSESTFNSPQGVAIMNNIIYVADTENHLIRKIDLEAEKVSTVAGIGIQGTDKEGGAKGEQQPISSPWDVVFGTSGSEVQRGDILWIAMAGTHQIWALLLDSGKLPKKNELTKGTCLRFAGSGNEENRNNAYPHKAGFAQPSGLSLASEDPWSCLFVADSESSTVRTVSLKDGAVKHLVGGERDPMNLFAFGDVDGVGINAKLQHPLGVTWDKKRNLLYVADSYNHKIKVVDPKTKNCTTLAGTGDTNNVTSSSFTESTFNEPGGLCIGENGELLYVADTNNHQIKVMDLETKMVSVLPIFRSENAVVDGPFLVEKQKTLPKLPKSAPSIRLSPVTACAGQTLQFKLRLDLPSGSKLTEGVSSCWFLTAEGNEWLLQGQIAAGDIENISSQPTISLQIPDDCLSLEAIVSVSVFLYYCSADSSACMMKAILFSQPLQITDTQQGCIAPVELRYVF
UniProt Q9BZF1, sequence (Q9BZF1 whole entry, looked up): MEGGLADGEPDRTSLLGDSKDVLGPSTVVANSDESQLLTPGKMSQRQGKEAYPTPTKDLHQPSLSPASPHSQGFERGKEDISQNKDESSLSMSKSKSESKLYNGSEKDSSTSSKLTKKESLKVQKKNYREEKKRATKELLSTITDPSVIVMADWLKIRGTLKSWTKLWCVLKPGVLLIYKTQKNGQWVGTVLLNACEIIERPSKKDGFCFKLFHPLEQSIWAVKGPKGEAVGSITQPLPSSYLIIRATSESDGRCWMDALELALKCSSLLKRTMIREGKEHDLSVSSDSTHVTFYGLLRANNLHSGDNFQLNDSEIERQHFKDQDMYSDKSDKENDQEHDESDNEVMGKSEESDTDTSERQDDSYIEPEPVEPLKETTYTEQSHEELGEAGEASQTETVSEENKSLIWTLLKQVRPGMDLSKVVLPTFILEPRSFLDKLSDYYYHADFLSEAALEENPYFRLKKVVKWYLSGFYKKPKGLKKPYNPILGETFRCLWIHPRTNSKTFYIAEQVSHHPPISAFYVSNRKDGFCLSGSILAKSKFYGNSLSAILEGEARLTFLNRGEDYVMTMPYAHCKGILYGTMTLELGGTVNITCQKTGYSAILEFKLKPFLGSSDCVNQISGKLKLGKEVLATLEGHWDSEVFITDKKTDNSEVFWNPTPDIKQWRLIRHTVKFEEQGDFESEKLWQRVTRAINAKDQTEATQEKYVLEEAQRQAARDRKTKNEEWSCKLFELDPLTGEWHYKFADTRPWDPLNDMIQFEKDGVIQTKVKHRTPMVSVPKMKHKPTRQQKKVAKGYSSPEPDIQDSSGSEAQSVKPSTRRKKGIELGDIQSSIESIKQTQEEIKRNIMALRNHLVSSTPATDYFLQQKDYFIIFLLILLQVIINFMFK
UniProt P15559, sequence (P15559 whole entry, looked up): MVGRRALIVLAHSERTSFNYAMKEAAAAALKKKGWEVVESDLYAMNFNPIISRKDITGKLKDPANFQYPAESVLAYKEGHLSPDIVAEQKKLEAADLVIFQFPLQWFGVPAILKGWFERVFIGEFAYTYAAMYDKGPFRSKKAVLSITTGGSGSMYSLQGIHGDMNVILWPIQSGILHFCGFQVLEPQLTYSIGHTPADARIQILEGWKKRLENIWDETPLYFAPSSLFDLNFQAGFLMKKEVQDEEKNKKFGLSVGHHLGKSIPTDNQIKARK
UniProt P49757, sequence (P49757 whole entry, looked up): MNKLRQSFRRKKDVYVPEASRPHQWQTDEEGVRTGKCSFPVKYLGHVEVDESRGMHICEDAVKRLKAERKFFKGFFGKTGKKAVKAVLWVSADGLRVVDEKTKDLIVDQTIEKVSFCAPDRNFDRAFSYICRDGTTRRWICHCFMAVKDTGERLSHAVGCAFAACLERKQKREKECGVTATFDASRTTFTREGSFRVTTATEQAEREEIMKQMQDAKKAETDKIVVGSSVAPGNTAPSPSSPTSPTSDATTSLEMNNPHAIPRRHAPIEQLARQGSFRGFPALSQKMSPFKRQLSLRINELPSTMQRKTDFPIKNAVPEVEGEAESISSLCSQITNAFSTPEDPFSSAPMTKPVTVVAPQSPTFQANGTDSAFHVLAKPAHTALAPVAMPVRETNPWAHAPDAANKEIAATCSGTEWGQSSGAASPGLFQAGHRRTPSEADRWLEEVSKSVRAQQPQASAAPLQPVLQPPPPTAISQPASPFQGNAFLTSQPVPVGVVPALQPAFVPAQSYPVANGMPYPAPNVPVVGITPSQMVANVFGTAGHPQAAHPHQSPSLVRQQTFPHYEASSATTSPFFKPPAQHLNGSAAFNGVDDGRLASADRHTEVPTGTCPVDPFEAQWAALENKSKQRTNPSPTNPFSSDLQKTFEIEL
UniProt P49116, sequence (P49116 whole entry, looked up): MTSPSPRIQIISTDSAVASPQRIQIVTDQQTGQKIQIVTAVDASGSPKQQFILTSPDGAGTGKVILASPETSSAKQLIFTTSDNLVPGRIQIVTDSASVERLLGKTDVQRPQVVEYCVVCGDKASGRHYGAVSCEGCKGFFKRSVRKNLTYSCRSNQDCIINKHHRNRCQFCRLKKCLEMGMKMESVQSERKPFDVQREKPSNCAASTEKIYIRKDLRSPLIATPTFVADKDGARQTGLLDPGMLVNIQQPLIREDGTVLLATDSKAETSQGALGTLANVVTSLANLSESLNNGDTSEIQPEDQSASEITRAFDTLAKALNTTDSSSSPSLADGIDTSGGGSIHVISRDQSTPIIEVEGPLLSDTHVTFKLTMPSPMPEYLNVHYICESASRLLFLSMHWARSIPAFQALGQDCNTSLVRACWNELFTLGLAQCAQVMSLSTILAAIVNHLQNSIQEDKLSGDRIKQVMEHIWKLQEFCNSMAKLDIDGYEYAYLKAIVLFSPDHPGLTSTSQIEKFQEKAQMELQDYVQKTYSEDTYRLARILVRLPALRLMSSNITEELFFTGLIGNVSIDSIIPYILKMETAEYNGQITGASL
UniProt O95182, sequence (O95182 whole entry, looked up): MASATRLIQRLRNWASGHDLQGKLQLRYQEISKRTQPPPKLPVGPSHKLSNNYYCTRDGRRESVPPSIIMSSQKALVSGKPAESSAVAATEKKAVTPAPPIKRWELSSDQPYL
UniProt Q8N4C8, sequence (Q8N4C8 whole entry, looked up): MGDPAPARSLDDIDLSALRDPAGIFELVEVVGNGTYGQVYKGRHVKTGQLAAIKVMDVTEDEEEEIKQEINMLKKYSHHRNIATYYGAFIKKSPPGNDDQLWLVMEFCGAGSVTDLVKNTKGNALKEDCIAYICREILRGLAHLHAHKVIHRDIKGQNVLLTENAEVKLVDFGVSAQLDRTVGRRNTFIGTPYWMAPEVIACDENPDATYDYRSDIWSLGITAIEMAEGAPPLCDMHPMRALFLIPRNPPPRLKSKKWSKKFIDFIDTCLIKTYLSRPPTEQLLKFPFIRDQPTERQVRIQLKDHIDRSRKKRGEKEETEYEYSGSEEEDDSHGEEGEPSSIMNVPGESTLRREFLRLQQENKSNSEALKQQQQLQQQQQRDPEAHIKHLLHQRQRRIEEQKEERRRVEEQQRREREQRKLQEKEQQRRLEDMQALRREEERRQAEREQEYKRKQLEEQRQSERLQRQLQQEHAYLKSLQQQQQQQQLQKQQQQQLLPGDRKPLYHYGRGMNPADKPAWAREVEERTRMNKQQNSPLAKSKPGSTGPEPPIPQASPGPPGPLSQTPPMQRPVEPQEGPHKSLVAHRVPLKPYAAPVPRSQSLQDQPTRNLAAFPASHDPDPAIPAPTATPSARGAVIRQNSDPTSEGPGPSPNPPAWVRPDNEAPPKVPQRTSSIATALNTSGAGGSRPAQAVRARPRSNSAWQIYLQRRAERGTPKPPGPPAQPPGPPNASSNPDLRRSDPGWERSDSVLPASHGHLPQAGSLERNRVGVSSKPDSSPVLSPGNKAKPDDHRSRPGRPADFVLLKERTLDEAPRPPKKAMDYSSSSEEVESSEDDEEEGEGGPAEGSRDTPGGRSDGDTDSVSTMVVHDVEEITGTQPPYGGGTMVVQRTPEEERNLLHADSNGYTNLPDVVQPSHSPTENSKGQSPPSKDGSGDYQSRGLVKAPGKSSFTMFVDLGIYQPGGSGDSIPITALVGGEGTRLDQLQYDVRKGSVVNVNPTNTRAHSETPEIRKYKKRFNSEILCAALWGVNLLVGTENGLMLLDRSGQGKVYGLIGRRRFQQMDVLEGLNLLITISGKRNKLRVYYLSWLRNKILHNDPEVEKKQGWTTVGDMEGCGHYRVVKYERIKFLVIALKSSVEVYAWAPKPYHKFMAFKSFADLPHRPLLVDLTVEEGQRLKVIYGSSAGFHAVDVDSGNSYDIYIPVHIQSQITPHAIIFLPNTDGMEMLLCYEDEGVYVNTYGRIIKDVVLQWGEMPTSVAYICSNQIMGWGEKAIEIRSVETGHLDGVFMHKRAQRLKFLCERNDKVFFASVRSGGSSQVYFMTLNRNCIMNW
UniProt Q9HAN9, sequence (Q9HAN9 whole entry, looked up): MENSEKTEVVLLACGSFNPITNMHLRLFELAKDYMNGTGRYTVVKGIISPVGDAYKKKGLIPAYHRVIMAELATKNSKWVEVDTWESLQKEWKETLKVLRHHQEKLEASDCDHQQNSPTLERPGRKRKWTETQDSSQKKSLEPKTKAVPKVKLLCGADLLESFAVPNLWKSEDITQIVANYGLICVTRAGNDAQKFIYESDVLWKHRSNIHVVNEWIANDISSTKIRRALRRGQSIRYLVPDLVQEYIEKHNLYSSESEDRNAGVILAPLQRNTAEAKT

log2 fold change, inactive:
MRPS9 (UniProt P82933) 0.026
NMNAT1 (UniProt Q9HAN9) 0.042
NOP53 (UniProt Q9NZM5) 0.048
MT-ND4 (UniProt P03905) 0.058
NHLRC2 (UniProt Q8NBF2) -0.006
NME7 (UniProt Q9Y5B8) -0.202
MRPS16 (UniProt Q9Y3D3) 0.031
NR2C2 isoform 2 (UniProt P49116) -0.073
MORC3 (UniProt Q14149) -0.193
NQO1 (UniProt P15559) -0.01
NDUFA7 (UniProt O95182) -0.024
NOB1 (UniProt Q9ULX3) 0.055
NOP58 (UniProt Q9Y2X3) 0.072
NEMP1 (UniProt O14524) -0.061
NA, A0A0B4J2A0 0.029
OSBPL8 (UniProt Q9BZF1) -0.03
NFX1 (UniProt Q12986) 0
OTUD4 (UniProt Q01804) 0.05
NUMB (UniProt P49757) 0.02
MUL1 (UniProt Q969V5) 0.005
OXR1 (UniProt Q8N573) 0.012
NUP210 (UniProt Q8TEM1) -0.017
MINK1 (UniProt Q8N4C8) -0.007
NUDT1 (UniProt P36639) -0.042
